Compounds with a hit are over-represented: about 1.6% of the library has one in this group of screens.
Hsp70 activator = Hsp70 transcriptional activators, primary screen, cell-based, HeLa, Hsp70 promoter luciferase, luminescence, 10 µM | HeLa Hsp70 promoter luciferase reporter; scaled: vehicle 0, proteasome-inhibitor control 100% | hit rate 0.04% among 200,000 | activation, % at 10 µM;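 active means activation above the mean across all tested compounds plus 3 SD, cutoff set per campaign, cut at about 5.5% in these data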;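 further: 100% = MG132 at 30 µM as the positive control and 0% = DMSO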
DTT redox prof = compounds producing H2O2 with reducing agent – biochemical, NIH compound library profiling, artefact control for MLSCN library redox annotation, primary screen; activation, % at 10 µM; DTT-dependent redox cycling H2O2, phenol red/HRP absorbance; 100% = 100 µM peroxide control, 0% = buffer; hit rate 0.03% among 200,000;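 active means activation of at least 50% relative to the plate's high and low controls in the primary single-dose screen; inactive means activation below 50%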;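 further: compound incubated with DTT at 0.8 mM final as the reducing agent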
p97 inhibitor = inhibitors of human p97 ATPase, primary screen, biochemical; recombinant p97 ATPase, Kinase-Glo ATP luminescence, 3 h; inhibition, % at 8 µM; hit rate 0.42% among 220,000; in the data active means inhibition above about 15%;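 further: 0% = DMSO vehicle and 100% = wells lacking enzyme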
Wee1 degr inh = Wee1 degradation inhibitors, primary screen, cell-based, HeLa, Wee1K328M-luciferase, luminescence; Wee1-like protein kinase (Homo sapiens), P30291; HeLa Luc-Wee1K328M stability; 100% = proteasome inhibitor MG132 effect; reporter increase, % at 5 µM; hit rate 1.2% among 220,000;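 active means activation above the mean of all tested compounds plus 3 SD, set per screening run, cut at about 8.8% in these data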;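 further: cells exposed to compound for 20 h before luminescence read; 0% = DMSO alone and 100% = MG132 at 30 µM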
Target sequence (P30291 whole entry K328M): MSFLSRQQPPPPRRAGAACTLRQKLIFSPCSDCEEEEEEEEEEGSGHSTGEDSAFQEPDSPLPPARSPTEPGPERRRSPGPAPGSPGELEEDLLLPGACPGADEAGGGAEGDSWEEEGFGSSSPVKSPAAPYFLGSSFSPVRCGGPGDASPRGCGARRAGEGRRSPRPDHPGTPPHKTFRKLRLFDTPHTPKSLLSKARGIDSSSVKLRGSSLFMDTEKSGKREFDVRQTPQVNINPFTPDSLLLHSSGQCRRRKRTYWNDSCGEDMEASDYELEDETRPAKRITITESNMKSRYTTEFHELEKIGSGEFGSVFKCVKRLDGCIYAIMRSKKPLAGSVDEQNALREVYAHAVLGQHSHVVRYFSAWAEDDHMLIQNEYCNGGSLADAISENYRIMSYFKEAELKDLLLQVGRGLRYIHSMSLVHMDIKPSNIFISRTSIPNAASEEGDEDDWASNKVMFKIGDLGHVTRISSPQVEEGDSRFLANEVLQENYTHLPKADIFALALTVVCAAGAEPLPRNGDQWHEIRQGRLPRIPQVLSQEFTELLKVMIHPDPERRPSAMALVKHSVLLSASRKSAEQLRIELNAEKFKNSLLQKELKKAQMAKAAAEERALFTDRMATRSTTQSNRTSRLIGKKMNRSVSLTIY
HSV replic up = enhancers of HSV replication in host cells, fold increase, host cell viability | hit rate 0.005% among 220,000 | maximum fold increase | AID 1956, 2009 | HSV replication augmentation in cells; in the data active means maximum fold increase above about 1.5; inconclusive means no clear call, values can overlap the other calls; tested in PC3 cells
p97 confirm = p97 ATPase inhibitors, retest, confirmation, biochemical; shares compounds with p97 inhibitor; recombinant p97 ATPase, Kinase-Glo ATP luminescence; inhibition, % at 8 µM; hit rate 44% among 760;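 active means percent inhibition of p97 ATPase above a set limit, the primary screen's mean plus 3 SD, cut at about 15% in these data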;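 further: 0% = DMSO wells and 100% = wells lacking p97 protein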
An asterisk follows results filed as active; i = inactive; u = inconclusive; x = no result shown.

SMILES	Hsp70 activator	DTT redox prof	p97 inhibitor	Wee1 degr inh	HSV replic up	p97 confirm
Fc1ccccc1-c1nc(NCc2ccccc2)c2ccccc2n1	x	x	30*	-1	i	40*
CCN(CC)C(=O)c1ccc(COc2ccccc2Cl)cc1	0	0	15*	2	i	-1
CC(=O)Nc1sc(N/N=C\c2ccc(O)cc2)nc1-c1cccs1	x	x	16*	1	i	23*
CCCCc1ccc(-c2ccc(Br)cc2O)nc1	0	0	-2	4	i	x
Cn1c(=O)n(CCc2ccccc2)c(=O)c2c1nc1n2CCCN1CCc1ccccc1	0	0	-4	0	i	x
O=C(CSc1ccc(F)cc1)Nc1ccccc1Br	0	0	15*	2	i	4
O=C(CSc1nnnn1-c1cccc(F)c1)Nc1nc2ccccc2s1	0	0	1	-2	i	x
COC(=O)c1[nH]c2cc(OC)ccc2c1NC(=O)CN1CCC(C(N)=O)(N2CCCCC2)CC1	0	0	2	-1	i	x
Cc1nc2cc(C(=O)OCC(=O)NC(C)C(C)C)ccc2n1-c1ccccc1 (configuration not stated)	0	0	1	-1	i	x
COc1ccc(C(C)=O)cc1COC(=O)c1ccc(N)c([N+](=O)[O-])c1	0	-1	18*	2	i	22*
O=C(NCc1ccccc1)C1CCN(S(=O)(=O)N2CCOCC2)CC1	0	2	-3	1	i	x
CCN(CC)C(=O)Cn1cnc2sc(C(=O)N3CCN(c4ccc(F)cc4)CC3)c(C)c2c1=O	0	-1	-5	1	i	x
Cc1cc(OC(=O)c2ccc(S(=O)(=O)N3CCCCC3)cc2)c([N+](=O)[O-])c(=O)[nH]1	0	-9	15*	0	i	4
CSC1=NC(=O)/C(=C\c2cccc3ccccc23)S1	0	1	15*	0	i	10
COc1ccc(/C=N/NC(=O)c2cc(O)c(O)c(O)c2)cc1Cn1cc([N+](=O)[O-])cn1	0	-2	17*	-3	i	31*
Cc1cc(C)nc(SCc2nnc(SCC(=O)Nc3c(C)cccc3C)o2)n1	1	-1	-2	4	i	x
Cc1cc(/C=C(/C#N)c2nc3ccccc3[nH]2)c(C)n1-c1cc(C(=O)O)cc(C(=O)O)c1	0	1	17*	0	x	14
COC(=O)C1C(c2ccccc2)NC(=O)NC1(O)C(F)(F)Cl (configuration not stated)	0	-2	4	0	i	x
COc1ccc(/C=N/NC(=O)c2ccn[nH]2)cc1COc1ccc(Cl)cc1Cl	0	2	5	2	i	x
N#Cc1c(-c2cccs2)cc(-c2cccs2)[nH]c1=O	x	x	16*	-3	i	15*
Cn1cc(C(=O)CCl)c2ccccc21	0	-1	40*	-2	i	47*
CN(C)CCNC(=O)CNC(=S)N(Cc1ccccc1)Cc1cccnc1	0	-1	-6	-2	i	x
NC(N)=Nc1cc2ccccc2c2ccccc12	x	x	15*	-1	i	10
Cc1ccc(-c2cc(NC(=O)CCl)n(-c3ccccc3)n2)cc1	0	0	24*	-2	x	25*
CC(C)c1ccc(S(=O)(=O)N2CCN(CCC(=O)Nc3ccc(N(C)C)cc3)CC2)cc1	0	0	-9	0	i	x
SMILES	Hsp70 activator	DTT redox prof	p97 inhibitor	Wee1 degr inh	HSV replic up	p97 confirm
COC(=O)Cc1nc(Nc2ccccc2)sc1C	x	x	20*	-2	i	5
C=CCn1c(NC(=O)c2ccc(Br)o2)c(S(=O)(=O)c2ccccc2)c2nc3ccccc3nc21	0	2	20*	-4	i	6
COc1ccccc1CNCC(=O)Nc1ccc(N2CCOCC2)cc1	0	0	-9	2	i	x
CCOc1cccc(N2C(=O)CC(N3CCN(c4ccc(S(=O)(=O)CC)cc4)CC3)C2=O)c1 (configuration not stated)	-1	0	-1	-3	i	x
O=C1CSC(c2cn(-c3ccccc3)nc2-c2cccs2)N1Cc1ccccc1 (configuration not stated)	0	0	2	6	x	x
O=S(=O)(c1ccc(Cl)cc1)c1snnc1-c1ccccc1	0	0	16*	0	i	13
Cc1ccc(Sc2nnc(Cc3ccccc3)c3ccccc23)cc1	0	2	-4	-1	i	x
N#C/C(=C(/O)CCl)c1nc(-c2ccccc2)cs1	x	x	40*	-2	i	38*
CCOC(=O)C1(Cc2cccc(F)c2)CCN(CC2CC2)CC1	0	0	0	1	i	x
CCn1c(SCc2cccnc2)nnc1-c1c[nH]c2ccccc12	0	-1	1	0	i	x
CN1C(=O)NC(c2ccccc2)C2=C1CN(Cc1ccco1)C2=O (configuration not stated)	0	-1	-3	-1	i	x
COc1cccc(-n2c(SCc3cc(=O)oc4cc(O)c(O)cc34)nc3ccccc3c2=O)c1	0	1	40*	3	i	40*
COc1ccc(N2C(=O)C(Cl)=C(Nc3ccc(OC)cc3OC)C2=O)cc1	0	-1	4	-3	i	x
COc1ccc(C2=NN(c3ccccc3)C(=O)/C2=C\c2ccc(O)c(OC)c2)cc1	0	1	35*	1	x	7
Cc1ccc(-c2nnc(NCc3nc4ccccc4[nH]3)c3ccccc23)cc1S(=O)(=O)N1CCOCC1	0	0	15*	-1	i	12
COc1ccc(OC)c(S(=O)(=O)N2CCC(C(=O)Nc3ccccc3)CC2)c1	0	-1	6	0	i	x
CN(Cc1nnc(SCC(=O)NCCc2ccccc2)n1C)S(=O)(=O)c1ccccc1	0	1	1	-2	i	x
CC1CC(=O)Nc2ccccc2N1C(=O)CN1CCN(c2ccccc2)CC1 (configuration not stated)	0	-2	5	-3	i	x
CCOC(=O)C1=C(C)Nc2[nH]c(=O)[nH]c(=O)c2C1c1cccs1 (configuration not stated)	0	1	4	0	x	x
COc1cccc(NC(=O)CN(C)CC(=O)Nc2ccc(Br)cc2)c1	0	0	1	1	i	x
C/C(CC(=O)NC1CCCCC1)=N\NC(=O)c1ccccn1	0	-1	4	1	i	x
Cc1onc(-c2c(Cl)cccc2Cl)c1C(=O)N1CCc2ccccc2C1	0	1	3	-1	x	x

High-throughput results deposited in PubChem by several laboratories.
